Laboratory results reported in PubChem BioAssay AID720690 (Broad Institute, 2013).
Entries with a potency or affinity are not part of this list. A number with no mark means an inactive call.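 The calls were made as follows: active = every repeat run showing a signal drop whose fitted half-maximal concentration is at most twice the top tested concentration; inconclusive = repeat runs disagree, or flat partial drop, or poor fit; inactive = the rest.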

Experiment: HEK293T cytotoxicity, dose response, cytotoxicity control for miR-122 modulator project, cell-based, activator set, cherry-pick (AID 720690);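 also: 0% = neutral control wells and -100% = MG132 cytotoxic control wells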
Details: HEK293T viability, CellTiter-Glo luminescence, 48 h; series mostly up to 26 µM; activity change, negative = cytotoxicity: at the top concentration

| SMILES | activity change, negative = cytotoxicity |
| --- | --- |
| C/C=C/c1ccc([C@H]2[C@@H](CO)N[C@@H]2CN(C(=O)c2ccccc2F)C(C)C)cc1 | -11.2% |
| CCC(=O)NC[C@H]1[C@H](c2ccc(C3=CCCC3)cc2)[C@H](CO)N1C(C)=O | -5.92% |
| CNC(=O)C[C@@H]1CC[C@@H]2[C@@H](COc3ccc(NC(=O)c4ccccc4OC)cc3C(=O)N2C)O1 | -6.77% [at 23.5 µM] |
| COc1cccc(-c2ccc3c(c2)O[C@H](CN(C)C(=O)C2CCOCC2)[C@H](C)CN([C@@H](C)CO)S3(=O)=O)c1 | -9.25% |
| CN(C)CCCNC(=O)C[C@H]1CC[C@H]2[C@@H](COc3ccc(NC(=O)c4ccccc4F)cc3C(=O)N2C)O1 | 3.67% |
| Cc1cccc(NC(=O)Nc2ccc3c(c2)C(=O)N(C)[C@H]2CC[C@H](CC(=O)O)O[C@H]2CO3)c1 | 6.36% |
| C/C=C/c1ccc([C@@H]2[C@@H](CO)N(C(=O)C3CC3)[C@H]2CN(C)C(=O)CC2CC2)cc1 | 5% |
| CCNC(=O)C[C@H]1CC[C@H]2[C@H](COc3ccc(NC(=O)Nc4cccc(OC)c4)cc3C(=O)N2C)O1 | -2.63% [at 23.5 µM] |
| COC(=O)C[C@H]1CC[C@@H]2[C@@H](COc3ccc(NC(=O)c4ccc(F)c(F)c4)cc3C(=O)N2C)O1 | -4.61% |
| CCOC(=O)c1ccc(NC(=O)c2ccc(CN3CCOCC3)cc2)cc1 | -13.2% |
| COc1ccc(-c2oc3ncnc(NCCCN4CCOCC4)c3c2-c2ccc(OC)cc2)cc1 | -33.6% |
| CC(C)OCCCNC(=O)c1ccncc1 | -7.92% |
| COCC(=O)Nc1ccc2c(c1)C(=O)N(C)[C@@H]1CC[C@@H](CC(=O)NCc3ccc(OC)cc3)O[C@H]1CO2 | 1.5% |
| CN1C(=O)c2cc(NC(=O)c3ccc4c(c3)OCO4)ccc2OC[C@H]2O[C@@H](CC(=O)O)CC[C@@H]21 | -17.1% |
| COCC(=O)N(C[C@H]1[C@H](c2ccccc2)[C@H](CO)N1C(=O)NC(C)C)C(C)C | -14.9% [at 23.5 µM] |
| Cc1cc(C(F)F)n2ncc(C(=O)NCCc3ccccc3Cl)c2n1 | -0.237% |
| CCC(=O)N1[C@H](CN(C)C(C)=O)[C@H](c2ccc(-c3cccnc3)cc2)[C@@H]1CO | -3.45% |
| CCCNC(=O)C[C@H]1CC[C@H]2[C@@H](COc3ccc(NC(=O)c4cc(F)cc(F)c4)cc3C(=O)N2C)O1 | 1.72% |
| CO[C@@H]1CN(C)C(=O)c2ccc(NC(C)=O)cc2OC[C@@H](C)N(C(=O)c2ccccc2F)C[C@H]1C | 3.69% [at 13.5 µM] |
| CCNC(=O)C[C@H]1CC[C@@H]2[C@@H](COc3ccc(NC(=O)c4cccc(C(F)(F)F)c4)cc3C(=O)N2C)O1 | -8.55% |

| SMILES | activity change, negative = cytotoxicity |
| --- | --- |
| C/C=C/c1ccc([C@@H]2[C@@H](CO)N[C@@H]2CN(CC(C)C)C(=O)c2ccccn2)cc1 | -19.5% |
| CC(C)NC(=O)N1[C@H](CO)[C@@H](c2ccccc2)[C@@H]1CNC(=O)CN(C)C | -3.2% |
| COCCN(C[C@@H]1[C@@H](c2ccccc2)[C@H](CO)N1C(=O)C1CCC1)C(C)=O | 5.88% |
| CCC(=O)N1[C@H](CO)[C@H](c2ccccc2)[C@@H]1CN(C(C)C)S(C)(=O)=O | -13.7% |
| C/C=C/c1ccc([C@@H]2[C@H](CO)N(Cc3ccccn3)[C@H]2CNC(=O)CC)cc1 | 10.8% |
| CCCNC(=O)N1[C@H](CNC(C)=O)[C@H](c2ccc(C3=CCCC3)cc2)[C@@H]1CO | 0.113% |
| CCOc1cc(C(=O)NC(C)COC)cc(OCC)c1OCC (centres undefined) | 0.828% |
| CN1C(=O)c2cc(NC(=O)Nc3ccc(Cl)cc3)ccc2OC[C@@H]2O[C@@H](CC(=O)NCCN3CCCCC3)CC[C@H]21 | -1.75% |
| COCC(=O)N1C[C@H]2[C@@H](c3ccccc31)[C@H](CO)N2C(=O)Nc1ccccc1Cl | -7.62% |
| CCC(=O)NC[C@@H]1[C@@H](c2ccc(C3=CCCC3)cc2)[C@@H](CO)N1C(C)=O | 4.93% |
| O=C(NC[C@@H]1N[C@@H](CO)[C@H]1c1ccccc1)C1CCC1 | -1.63% |
| COCC(=O)Nc1ccc2c(c1)C(=O)N(C)[C@@H]1CC[C@H](CC(=O)NCc3ccccc3F)O[C@H]1CO2 | -13.2% |
| CCCCN1C=C(C(=O)OC)C(c2ccccc2C(F)(F)F)C(C(=O)OC)=C1 | -3.92% |
| CC(=O)N1[C@H](CO)[C@@H](c2ccccc2)[C@H]1CN(CC(C)C)C(=O)c1ccccn1 | 7.05% [at 23.5 µM] |
| COC(=O)C[C@H]1CC[C@@H]2[C@@H](COc3ccc(NC(=O)c4cnccn4)cc3C(=O)N2C)O1 | 10.9% |
| CC(C)Oc1ccc(CNCCC2(C(C)C)CCOC(C)(C)C2)cc1 (centres undefined) | 12% |
| CNC(=O)C[C@H]1CC[C@@H]2[C@H](COc3ccc(NC(=O)Nc4ccccc4OC)cc3C(=O)N2C)O1 | -0.263% |
| CCNC(=O)C[C@@H]1CC[C@@H]2[C@@H](COc3ccc(NC(=O)C4CCCCC4)cc3C(=O)N2C)O1 | 3.38% [at 23.5 µM] |
| CC(=O)N1[C@H](CN(C(=O)c2ccc(F)cc2)C(C)C)[C@@H](c2ccccc2)[C@@H]1CO | -6.51% |
